# Measurements reported in PubChem BioAssay (NCI).
# Compounds without any hit were thinned out: in the full panel of roughly 83,000, 20% have a hit.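 How to read the values: 0–100, growth inhibition (40 = 60% inhibited); 0, no net growth; -100 to 0, cell death (-40 = 40% of starting cells died; -100 = all dead).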 Values without a mark were called inactive. The source made the active and inactive calls. The calls were made as follows: active = growth percent below 10; inactive = the rest.
# Legend:
# Assay in all cases: NCI-60 one-dose screen, 48 h (100 = growth as untreated, 0 = no growth, -100 = all killed)
# Conditions in all cases: 10 µM unless noted
# [1] = test system: T-47D breast
# [2] = test system: BT-549 breast
# [3] = test system: MDA-MB-435 melanoma
# [4] = test system: SW-620 colon
# [5] = test system: MCF7 breast
# [6] = test system: HCT-116 colon
# [7] = test system: HCC-2998 colon
# [8] = test system: KM12 colon
Structure (SMILES),growth [1],growth [2],growth [3],growth [4],growth [5],growth [6],growth [7],growth [8]
CCOc1ccc(C(C)=O)cc1NC(=O)c1cccc(-c2nnn(CC)n2)c1,29.6%,58.5%,-47.6% (active),31.2%,32.5%,19.3%,–,–
COc1cc2c(cc1-c1c(C)noc1C)ncc1nc(C3CCCC3)n([C@H](C)COC(F)F)c12,29.7%,54.8%,32.4%,57.5%,19.9%,31%,43.3%,–
COc1cc2c(cc1-c1c(C)noc1C)ncc1nc(C3CCC(F)(F)CC3)n([C@H](C)COC(F)F)c12,46%,61.9%,36.8%,57.3%,18.7%,33%,46.4%,–
Cn1cc(C(=O)c2nc(-c3c[nH]c4ccccc34)no2)c2ccccc21,44.4%,69.7%,7.96% (active),56.8%,20%,47.1%,45.5%,21.9%
O=S(=O)(Nc1ccc(Br)c(Cl)c1)c1ccc(-c2cnc(C3CC3)o2)cc1,30.9%,38.3%,-17.1% (active),19.3%,11.7%,19.5%,45.9%,33.8%
Cc1cc(NS(=O)(=O)c2ccc(-c3cnc(C4CC4)o3)cc2)ccc1Cl,32.4%,28.8%,0.57% (active),21.7%,11.1%,13.3%,25.1%,27%
FC(F)(F)Oc1ccc2nc3nc4ccc[nH]c4cc3c2c1,41.3%,84.4%,89.2%,86.8%,16.8%,81.4%,96.8%,72.8%
CCOc1cc2ncc(C#N)c(Nc3ccc(F)c(Cl)c3)c2cc1NC(=O)CC1CCSS1 (centres undefined),-48.4% (active),-25.3% (active),-92.1% (active),-49% (active),-34.7% (active),-61.7% (active),-74% (active),-77.6% (active)
O=C(N/N=C/c1c[nH]c2ccccc12)c1cc(-c2ccccc2)on1,77.2%,90.3%,94.8%,102%,79.1%,90.6%,92.9%,92.3%
COc1cc(-c2nn(-c3ccc(C)cc3)cc2C(=O)O)ccc1O,89.5%,103%,87.3%,103%,93.4%,99.7%,92.5%,64.7%
O=C1OCC2=C1C(c1ccncc1)c1cc3c(cc1N2CCO)OCO3 (centres undefined),91.1%,112%,96.7%,93.4%,96.3%,107%,103%,97.8%
CN(C)[C@@H]1C(=O)C(C(=O)NCc2nc3[nH]cnc(=S)c3[nH]2)=C(O)[C@@]2(O)C(=O)C3=C(O)c4c(O)cccc4[C@@](C)(O)[C@H]3C[C@@H]12,40.4%,54%,33.8%,73.8%,16.6%,33.8%,16.3%,68.5%
COc1ccc(Nc2nc(SC)nc(-c3cccc([N+](=O)[O-])c3)c2C#N)cc1,70.1%,86.9%,66.5%,57.9%,66.7%,15.8%,94.3%,97.7%
COc1ccc(O)c(N=Nc2nccs2)c1,37%,95.6%,104%,62.3%,64.3%,65.5%,89.4%,73.3%
Cc1ccc2c(C(C[N+](=O)[O-])c3ccccc3)c(-c3ccccc3)[nH]c2c1 (centres undefined),16.5% [9.5 µM],47.5% [9.5 µM],-31% [9.5 µM] (active),13.7% [9.5 µM],15% [9.5 µM],24.4% [9.5 µM],54.9% [9.5 µM],18.4% [9.5 µM]
CN1CCN(c2nc(NCCCCNc3ccnc4cc(Cl)ccc34)c3ccccc3n2)CC1,96.1%,74.6%,-10.5% (active),41.2%,51.3%,53.1%,57.4%,65.5%

Structure (SMILES),growth [1],growth [2],growth [3],growth [4],growth [5],growth [6],growth [7],growth [8]
Cc1cc(N2CCN(c3ccnc4cc(Cl)ccc34)CC2)nc(NC2CCCCC2)n1,7.8% (active),51.9%,-6.47% (active),14.9%,12.8%,3.19% (active),18.2%,30.1%
CCC(=O)c1ccc(Cl)s1,105%,90.5%,114%,104%,97.8%,101%,102%,107%
COc1ccc(-c2cc(C(=O)N=Nc3c(O)[nH]c4ccc(Br)cc34)no2)cc1,93.6%,107%,101%,93.7%,94.1%,91.6%,104%,100%
CN1CCN(c2nc(NCCCNc3ccnc4cc(Cl)ccc34)c3ccccc3n2)CC1,40.7%,74.5%,-22.4% (active),15.7%,29.9%,37.3%,37.2%,41.9%
Cc1nc(/N=C(\N)NC(=O)Nc2cccc([N+](=O)[O-])c2)sc1C,80.8%,65.8%,8.17% (active),40.1%,31.1%,71.1%,84.1%,72.1%
Cc1cc2nc(NC(=O)CN3CCN(CCN4C(=O)c5cccc6cccc(c56)C4=O)CC3)sc2cc1C,83.9%,86.1%,91.4%,96%,74.8%,74.7%,101%,92.5%
N#C/C(=C\c1ccc(-c2cc(C(F)(F)F)ccc2Cl)o1)c1nc(-c2ccco2)cs1,80.1%,114%,102%,103%,45.3%,104%,104%,99.9%
C#CC(F)(F)[C@]1(O)CC[C@H]2[C@@H]3CCC4=CC(=O)CCC4=C3[C@@H](c3ccc(C(C)=O)cc3)C[C@@]21C,58.4%,106%,102%,81.1%,58%,94.9%,108%,29.8%
CCOC(=O)c1sc2nc(-c3cccc(O)c3)nc(N3CCOCC3)c2c1C,5.33% (active),52.8%,63.5%,73.2%,55.5%,68.1%,78.2%,63.3%
CSc1nc(NCc2ccccc2)c(C#N)c(-c2cccc([N+](=O)[O-])c2)n1,82.8%,95.8%,99.4%,96.5%,91.8%,87.1%,107%,98.2%
Cc1c(/C=C/[N+](=O)[O-])ccc2c1[nH]c1ccccc12,78.1%,59.2%,-11.2% (active),77.7%,-11.9% (active),-97.8% (active),-30.7% (active),52.4%
CCn1c(O)c(/C=N/NC(=O)C(C)c2ccc(CC(C)C)cc2)sc1=S (centres undefined),38%,11.5%,-44.4% (active),27.3%,20.5%,11.6%,29.5%,18.7%
C=C(C)[C@@H]1CC[C@]2(C(=O)OC)CC[C@]3(C)[C@H](CC[C@@H]4[C@@]5(C)C/C(=C/c6cccc(I)c6)C(=O)C(C)(C)[C@@H]5CC[C@]43C)[C@@H]12,93.6%,101%,96.6%,101%,89.2%,95.4%,99.7%,101%
COc1cc(/C=C/C(=O)c2cccnc2Nc2ccc(F)cc2)cc(OC)c1OC,61.4%,39.5%,28.4%,21.6%,8.82% (active),13.9%,21.7%,24.6%
COc1cc2nc(N3CCCC3)nc(Nc3ccccc3)c2cc1OC,-49.1% (active),-70.9% (active),-61.4% (active),-20.4% (active),-71.6% (active),-79.4% (active),-51.2% (active),33%
